Bcl-W Bim block = inhibitors of Bim binding to Bcl-W, primary screen, biochemical, multiplexed, bead-based flow cytometry | Bcl-2-like protein 2 (Homo sapiens), Q92843 | Bim peptide-Bcl-W binding | inhibition, % at 10 µM | 190,000 compounds, 0.02% hits | AID 952, 2007;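 also: 0% = bound tracer without compound and 100% = peptide blocker; higher means less fluorescent Bim peptide bound to Bcl-W beads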
Bcl-2 Bim block = inhibitors of Bim-Bcl-2 binding, primary screen, biochemical, multiplexed, human Bcl-2 family; Apoptosis regulator Bcl-2 (Homo sapiens), P10415; Bead-based flow cytometry, Bim peptide-Bcl-2 binding; inhibition, % at 10 µM; 190,000 compounds, 0.06% hits; in the data active = inhibition above about 40%;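 also: 0% = no compound wells with probe peptide and 100% = reference peptide inhibitor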
Target sequence (P10415 whole entry, looked up): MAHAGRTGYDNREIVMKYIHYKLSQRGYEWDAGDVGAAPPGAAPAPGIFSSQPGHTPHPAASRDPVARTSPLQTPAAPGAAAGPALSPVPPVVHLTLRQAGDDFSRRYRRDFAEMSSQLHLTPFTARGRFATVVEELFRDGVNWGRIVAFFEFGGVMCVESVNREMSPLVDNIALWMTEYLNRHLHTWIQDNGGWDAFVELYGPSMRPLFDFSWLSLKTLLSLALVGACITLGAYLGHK
Bfl-1 Bim block = inhibitors of Bim binding to Bfl-1, primary screen, biochemical, multiplexed, bead-based flow cytometry. Bcl-2-related protein A1 (Homo sapiens), Q16548. Bim-Bfl-1 binding inhibition. inhibition, % at 10 µM. 190,000 compounds, 0.12% hits. AID 1008, 2008;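 also: 0% = wells without compound plus tracer and 100% = blocker peptide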
Bim-Bcl-XL = inhibitors of Bim-Bcl-XL binding, primary screen, biochemical, multiplexed, bead flow cytometry, human Bcl-XL; Bcl-2-like protein 1 (Homo sapiens), Q07817; Bim peptide-Bcl-XL binding, fluorescence; inhibition, % at 10 µM; 190,000 compounds, 0.04% hits
Bcl-B Bim block = inhibitors of Bim-Bcl-B binding, primary screen, biochemical, multiplexed, human Bcl-2 family; Bcl-2-like protein 10 (Homo sapiens), Q9HD36; bead-based flow cytometry, Bim peptide-Bcl-B binding; inhibition, % at 10 µM; 190,000 compounds, 0.073% hits; AID 951, 2007;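 also: 0% = tracer peptide without compound and 100% = reference inhibitor peptide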
Target sequence (Q9HD36 whole entry, looked up): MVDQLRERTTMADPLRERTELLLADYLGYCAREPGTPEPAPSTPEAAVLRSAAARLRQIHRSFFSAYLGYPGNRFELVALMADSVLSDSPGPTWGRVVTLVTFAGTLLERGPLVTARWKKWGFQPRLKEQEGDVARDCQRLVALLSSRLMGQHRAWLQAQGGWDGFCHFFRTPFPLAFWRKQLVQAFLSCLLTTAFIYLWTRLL
* hit, by the source's call. In the library only some 0.2% were active in any assay of this set; here they are far more common. Rule as the data show it, unless noted: active = inhibition above about 40%.

CCOc1c(Cl)cc(CNc2ccc(S(N)(=O)=O)cc2)cc1OC was read as Bcl-W Bim block 3, Bcl-2 Bim block 1, Bfl-1 Bim block 2, Bim-Bcl-XL 0 and Bcl-B Bim block -3.
For CNC(=S)N/N=C/C1=CCC2CC1C2(C)C (stereo unspecified) the results were Bcl-W Bim block 13, Bcl-2 Bim block 69*, Bfl-1 Bim block 52*, Bim-Bcl-XL 2 and Bcl-B Bim block 65*.
CCCN=C1N/C(=C\c2ccco2)C(=O)N1c1ccccc1 was read as Bcl-W Bim block 0, Bcl-2 Bim block 0, Bfl-1 Bim block -1, Bim-Bcl-XL 1 and Bcl-B Bim block -3.
Screening O=C(CCc1ccccc1)N1CCN(c2ccccn2)CC1 returned Bcl-W Bim block 21, Bcl-2 Bim block 15, Bfl-1 Bim block 9, Bim-Bcl-XL 16 and Bcl-B Bim block 43*.
For O=C(c1nc2ccccn2c1CNCCCn1nnc2ccccc21)N1CCOCC1 the results were Bcl-W Bim block 0, Bcl-2 Bim block -3, Bfl-1 Bim block -3, Bim-Bcl-XL 1 and Bcl-B Bim block -2.
`Cc1cc(C)nc(SCc2cc(=O)c(OC(=O)c3ccc(Cl)c([N+](=O)[O-])c3)co2)n1` gave Bcl-W Bim block 36, Bcl-2 Bim block 13, Bfl-1 Bim block 0, Bim-Bcl-XL 52* and Bcl-B Bim block 18.
For CC1CCN(C2(O)C(=O)Nc3ccc(Br)cc32)CC1 (stereo unspecified) the results were Bcl-W Bim block 17, Bcl-2 Bim block 47*, Bfl-1 Bim block 6, Bim-Bcl-XL 63* and Bcl-B Bim block 57*.
Screening CC1(C)C2CC=C(/C=N/NC(=S)NCCc3ccccc3)C1C2 (stereo unspecified) returned Bcl-W Bim block 1, Bcl-2 Bim block 1, Bfl-1 Bim block -3, Bim-Bcl-XL 0 and Bcl-B Bim block 1.
Screening O=C(Nc1ccc2nc(-c3ccco3)c(-c3ccco3)nc2c1)N1CCCCCC1 returned Bcl-W Bim block 35, Bcl-2 Bim block 31, Bfl-1 Bim block 54*, Bim-Bcl-XL 19 and Bcl-B Bim block 10.
For CN(C)S(=O)(=O)c1cccc(C(=O)OCC(=O)c2ccc3c(c2)NC(=O)CO3)c1 the results were Bcl-W Bim block 23, Bcl-2 Bim block 26, Bfl-1 Bim block 20, Bim-Bcl-XL 8 and Bcl-B Bim block 43*.
Screening COC(=O)Cc1ccc(N(Cc2ccccc2F)S(=O)(=O)c2ccc(Cl)cc2)cc1 returned Bcl-W Bim block -2, Bcl-2 Bim block 0, Bfl-1 Bim block -2, Bim-Bcl-XL -4 and Bcl-B Bim block -5.
Screening CCOc1cc(/C=C2/N=C(C)C(C(=O)OC)=C2O)ccc1O returned Bcl-W Bim block 59*, Bcl-2 Bim block 59*, Bfl-1 Bim block 58*, Bim-Bcl-XL 34 and Bcl-B Bim block 44*.
`Oc1c(C(c2ccco2)N2CCN(C(c3ccccc3)c3ccccc3)CC2)sc2ncnn12` (stereo unspecified) gave Bcl-W Bim block 1, Bcl-2 Bim block -6, Bfl-1 Bim block -7, Bim-Bcl-XL -2 and Bcl-B Bim block -6.
`CNC(=O)CC1C(=O)N(Cc2ccccc2)C(=S)N1NC(=O)c1cccc(F)c1` (stereo unspecified) gave Bcl-W Bim block 28, Bcl-2 Bim block 27, Bfl-1 Bim block 40*, Bim-Bcl-XL 40* and Bcl-B Bim block 25.
`COc1ccccc1NC(C)=O` gave Bcl-W Bim block -5, Bcl-2 Bim block 0, Bfl-1 Bim block 3, Bim-Bcl-XL 15 and Bcl-B Bim block -21.
`OCCN1CCN(CCCc2c3c(cc4c2CCC4)CCC3)CC1` gave Bcl-W Bim block 32, Bcl-2 Bim block 21, Bfl-1 Bim block 13, Bim-Bcl-XL 32 and Bcl-B Bim block 61*.
For NC(=O)[C@@H]1CCCNc2c(I)cc([N+](=O)[O-])cc2C(=O)N[C@@H](Cc2ccccc2)C(=O)N[C@@H](Cc2cnc[nH]2)C(=O)N1 the results were Bcl-W Bim block -3, Bcl-2 Bim block 0, Bfl-1 Bim block 1, Bim-Bcl-XL -1 and Bcl-B Bim block -5.
For Cc1cccc(NC(=S)N2CCn3cccc3C2c2cccnc2)c1 (stereo unspecified) the results were Bcl-W Bim block -1, Bcl-2 Bim block 5, Bfl-1 Bim block 0, Bim-Bcl-XL -3 and Bcl-B Bim block 41*.
For CCOC(=O)C(C(=O)OCC)c1cc(Br)c2noc3c2c1C(=O)c1ccccc1-3 the results were Bcl-W Bim block 43*, Bcl-2 Bim block 39, Bfl-1 Bim block 43*, Bim-Bcl-XL 29 and Bcl-B Bim block 10.
For CC(=O)c1ccc(Oc2cnccn2)cc1 the results were Bcl-W Bim block 0, Bcl-2 Bim block -1, Bfl-1 Bim block -5, Bim-Bcl-XL 0 and Bcl-B Bim block -5.
`COc1ccc(CN(C)CC(=O)NC(C)c2ccccc2)c(OC)c1` (stereo unspecified) gave Bcl-W Bim block 39, Bcl-2 Bim block 62*, Bfl-1 Bim block 56*, Bim-Bcl-XL 30 and Bcl-B Bim block 60*.
For c1coc(C2Nc3cccc4cccc(c34)N2)c1 the results were Bcl-W Bim block 36, Bcl-2 Bim block 16, Bfl-1 Bim block 42*, Bim-Bcl-XL 11 and Bcl-B Bim block 4.
`CN1CCN(C2=C(Cl)C(=O)N(C3CCCCC3)C2=O)CC1` gave Bcl-W Bim block 0, Bcl-2 Bim block -6, Bfl-1 Bim block -12, Bim-Bcl-XL -3 and Bcl-B Bim block -11.
CN(C)S(=O)(=O)c1cccc(-c2nn(-c3ccccc3)cc2/C=C(\C#N)c2nc3ccccc3[nH]2)c1 was read as Bcl-W Bim block -4, Bcl-2 Bim block 0, Bfl-1 Bim block 0, Bim-Bcl-XL -6 and Bcl-B Bim block -4.
`COc1cc(/C=N/N2C(=O)c3ccccc3NC2(C)c2cccc([N+](=O)[O-])c2)cc(Br)c1O` (stereo unspecified) gave Bcl-W Bim block 0, Bcl-2 Bim block 0, Bfl-1 Bim block -1, Bim-Bcl-XL -2 and Bcl-B Bim block -3.
Fc1ccc(C2=Nc3cccc4cccc(c34)N2)cc1 was read as Bcl-W Bim block 37, Bcl-2 Bim block 21, Bfl-1 Bim block 49*, Bim-Bcl-XL 10 and Bcl-B Bim block 0.
Screening Cc1nn(Cc2ccc(Cl)cc2)c(C)c1NC(=O)c1noc2c1CCc1ccccc1-2 returned Bcl-W Bim block 0, Bcl-2 Bim block -8, Bfl-1 Bim block -10, Bim-Bcl-XL -1 and Bcl-B Bim block -8.
`CC(C)(C=O)C1=CC(=O)c2ccccc2C1=O` gave Bcl-W Bim block 9, Bcl-2 Bim block 2, Bfl-1 Bim block 49*, Bim-Bcl-XL 2 and Bcl-B Bim block 15.

Screens from PubChem BioAssay.
